CHX counter: counter-screen hit for Shiga toxin inhibitors, cycloheximide; cell reporter, cycloheximide protein synthesis inhibition counterscreen; max response, %; 300,000 tested, 12% active; AID 2314; in the data active means max response mostly above about 13%, no sharp cut-off; inactive means mostly below about 14%; further: read at 38.3 µM for the half of the compounds with a filed dose
Shiga toxin inh: inhibitors of Shiga toxin in Vero cells; 290,000 tested, 9.2% active; inhibition, % at 38.7 µM; Vero cells, Shiga toxin protein synthesis inhibition reporter; AID 2315; in the data active means inhibition mostly above about 28%, no sharp cut-off; inactive means mostly below about 43%
SARS PLP yeast: SARS-CoV PLP inhibition in yeast; 330,000 tested, 0.19% active; Potency, µM (titrated, usually from 32.9 µM), usual class: activators; AID 485353; S. cerevisiae expressing SARS-CoV PLpro, growth rescue; further: nearly all actives have a fitted effect of over 55% in size
NS1 function inh: inhibitors of influenza NS1 protein function; 270,000 tested, 0.4% active; Potency, µM (top dose mostly 46.1 µM); further: actives are rising curves; nearly all actives have a fitted effect of over 50% in size
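Read-out: OD600 growth recovery of NS1-expressing budding yeast. Cells grown overnight at 30C in -URA glucose medium, washed, resuspended and diluted 1:100 in 2% galactose assay medium, pH 6.0. Same strain lacking NS1 served as positive control.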
A number is an active result; – = inactive; ? = inconclusive; · = no result shown; + = active, no number; ! = not confirmed by another sample. Shown are actives, neighbours in structure and some others; about 12% of the full set was active somewhere. Unless noted, the call rests on the fitted dose curve.

SMILES	CHX counter	Shiga toxin inh	SARS PLP yeast	NS1 function inh
CC(C)(C)CN1CCC(Oc2cccc(C(=O)N3CCNC(=O)C3(C)C)c2)CC1	–	–	–	–
Cc1ccc(N/N=C(\C#N)C(N)=S)cc1C	–	–	–	·
CC(C)c1ccc(N(C(=O)c2ccco2)C(C(=O)NC2CCCC2)c2ccncc2)cc1 (stereo not drawn)	33	73	–	–
O=C(NCCc1ccccc1)c1ccco1	49.5	86.1	–	–
CC(O)c1ccc(Oc2cnccn2)cc1 (stereo not drawn)	–	–	–	–
OCC1CCCN(C2CCN(Cc3nc(Cc4cccc(C(F)(F)F)c4)no3)CC2)C1 (stereo not drawn)	–	–	–	–
O=C(CC1SC(=O)NC1=O)Oc1ccc(/C=N/NC(=O)c2ccccc2O)cc1 (stereo not drawn)	23	36	–	–
Cc1cc(=O)[nH]c(N/N=C/c2ccc(-c3ccc([N+](=O)[O-])cc3)o2)n1	11.9	–	–	–
CC(C)CN(C(=O)C1=NN(c2ccccc2)C(=O)CC1)c1c(N)n(Cc2ccccc2)c(=O)[nH]c1=O	·	·	–	·
CCc1ccc(-c2ccc(C(=O)O)cc2)nc1	37.9	–	–	–
CCCCCCCCCCCCC/C=C/[C@@H](O)[C@@H](N)COP(=O)(O)O	–	–	·	·
CCc1nnc(NC(=O)C(C)Sc2ccccc2)s1 (stereo not drawn)	–	–	–	–
COc1ccc(-c2nc3ccccn3c2NCc2ccc3c(c2)OCO3)cc1	22	49	–	–
COCCCNc1oc(-c2ccccc2F)nc1C#N	24.0	–	–	–
COC(=O)c1cc(Cl)c(NC(=O)C(C)C)cc1OC	–	–	–	–
CCCCOc1ccc(-c2nnc(-c3ccncc3)o2)cc1	17	–	–	–
CCN(CC)C(=O)c1cc2c(=O)oc3ccccc3c2s1	27	34	–	–
CCCCCOCC1CC(C/C(C)=N/Nc2nc(-c3ccccc3)cs2)C(=O)O1 (stereo not drawn)	27	69	–	–
O=C(/C=C\Nc1ccccc1Br)c1ccc2c(c1)OCO2	–	–	–	·
Cn1c2cc(Br)sc2c2cnn(Cc3ccc(F)cc3)c(=O)c21	·	·	–	·
Cc1ccc(C)c(OCc2cc(C(=O)N3CCc4sccc4C3)no2)c1	–	–	–	–
O=C(c1cc(-c2cccc(O)c2)on1)N1CCCCC1	35.1	36.8	–	–
COc1ccc(NS(=O)(=O)c2ccc(N3CCOCC3)c(N)c2)cc1	·	·	–	·
CC(=O)Nc1ccc(CN2CCc3c([nH]c4ccccc34)C2C(C)(C)C)cc1 (stereo not drawn)	–	–	–	–
Cc1ccc(NC(=O)C(=O)C2C(=O)Nc3ccccc32)cc1 (stereo not drawn)	11	–	–	–
SMILES	CHX counter	Shiga toxin inh	SARS PLP yeast	NS1 function inh
COC(=O)CCC(=O)N1CCc2cc(S(=O)(=O)N3CCN(c4ccccc4Cl)CC3)ccc21	–	–	–	–
Cc1nc2cc(N3CCCCC3)c(NC(=O)c3ccncc3)cc2c(=O)n1Cc1ccc(Cl)cc1	–	–	–	–
O=C(Nc1ccncc1)Nc1ccc(Cl)cc1	33	–	–	–
O=C(NCc1cccs1)c1ccc(N2CCCCC2)nc1	53	112	·	–
COc1ccc(-c2cc3nc(C)cc(C)n3n2)cc1	35	48	–	–
O=C(CN(Cc1ccccc1)C(=O)c1csnn1)NCc1ccccc1	–	–	–	–
O=C1CC(=O)Nc2cc(S(=O)(=O)N3CCOc4ccc(Cl)cc43)ccc2N1	–	–	–	–
O=C(Nc1ccc2nsnc2c1)NC1CCCCC1	49.5	–	–	–
COc1ccc(N2Cc3ccc(OC)c(OC)c3C2=O)cc1	48	76	–	–
CCC(=O)Nc1cccc(-c2ccc(N3CCN(C)CC3)nn2)c1	16	74	–	–
S=c1[nH]c2ccccc2n1CCOc1ccccc1	21	·	–	–
CC1CCCCN1C(=O)CSc1nc(-c2ccccc2)cn1N (stereo not drawn)	25	46	–	·
COc1ccc(N2CCN(C(=O)CSc3nc4nc(C)cc(C)n4n3)CC2)cc1	·	·	–	·
CSc1nc(N)n2nc(-c3ccccc3)cc2n1	37	70	–	–
Cc1cc(NC(=O)c2ccc3c(c2)C(=O)N(C(C)(C)C)C3=O)no1	21	–	–	·
Cc1cc(-c2ccc(Cl)cc2)n2nc(C)cc2n1	–	–	–	–
C#Cc1ccc(C(=O)NCc2ccc(N3CCCC3=O)cc2)cc1	–	–	–	·
CCOC(=O)c1cnn(-c2cc(Oc3ccccc3)ncn2)c1N	–	–	–	–
CCCOC(=O)c1ccc(NC(=O)CC(C)(C)C)cc1	34	54	–	–
Cc1ccnc(NC(=O)/C=C/c2ccccc2[N+](=O)[O-])c1	34.1	72.6	–	–
O=C(O)c1cccc(-n2cc(-c3cccc(C(F)(F)F)c3)cn2)c1	54	118	–	–
COc1ccc(C(=O)CSc2[nH]c(=O)cc(C(F)(F)F)c2C#N)cc1	–	–	–	–
COc1ccccc1CNC(=O)Cn1cc(Br)ccc1=O	–	–	–	–
CN(Cc1ccc(F)cc1)C(=O)CCc1nnc(-c2ccccc2)o1	47	108	–	–
O=C(NCc1ccc(Cl)cc1)c1cc2ccccc2oc1=O	–	–	–	–
SMILES	CHX counter	Shiga toxin inh	SARS PLP yeast	NS1 function inh
CC(C)(C)NC(=O)c1ccc(NC(=O)CSc2ccccc2)cc1	15.1	–	–	–
N#Cc1c(N)nc2c(c1-c1ccc(F)cc1)c(=O)nc1sccn12	–	–	–	·
O=C(Nc1ccc(N2CCOCC2)nc1)c1ccc(Cl)cc1	15.8	48.8	–	–
COc1cccc(-n2cn[nH]c2=S)c1	–	–	–	·
O=C(CSc1nnc(-c2ccc(F)cc2)c2ccccc12)Nc1cccc(Cl)c1	–	–	–	–
O=c1c2ccccc2cnn1-c1ccc2ccccc2c1	33	98	–	–
O=C(CCc1nc2ccccc2c(=O)[nH]1)NC1CCN(Cc2ccccc2)CC1	–	–	–	–
Cc1ccn(CCC(=O)O)n1	–	–	–	–
COc1ccc(-n2cnc3sccc3c2=O)cc1	–	–	–	–
O=C(Nc1ccncc1)Nc1ccc(Cl)cc1Cl	–	–	–	–
COCCNC(=O)c1ccc2c(c1)C(=O)c1ccccc1-2	–	–	–	–
O=C(Nc1ccccc1N1CCCC1)c1cc2ccccc2o1	52.4	96.5	–	–
O=C(CN(C(=O)c1csnn1)c1cccc(C(F)(F)F)c1)NC1CCCC1	–	–	–	–
O=c1c2ccccc2cnn1-c1ccc(Br)cc1	57	65	–	–
Cc1ccccc1NC(=O)c1ccc2snnc2c1	–	–	–	–
COc1ccc(OC)c(/C=N/NC(=O)c2cnccn2)c1	–	69	–	–
Cc1cc(C)nc(OC(=O)c2ccc(Cl)cc2Cl)n1	17	–	–	–
CCOc1ccc(NC(=O)NCc2ccco2)cc1	12.2	–	–	–
OC1CCCCC1Sc1nc2ccccc2s1 (stereo not drawn)	42	104	–	?
OCCC1CN(Cc2ccon2)CCN1Cc1ccc(F)c(F)c1 (stereo not drawn)	–	–	–	–
Cc1ccc(OCCn2c(=S)[nH]c3ccccc32)c(C(C)C)c1	–	–	–	–
CCN1C(=O)/C(=C/C=C2/Sc3ccccc3N2CCO)SC1=S	–	–	–	·
O=C(Nc1cc(Cl)ccc1Cl)c1ccc(-c2ccccc2)cc1	17	–	–	–
